Reference: PubChem BioAssay (NCI)
This is part of a sample that, as a whole, favours compounds with a hit. Of some 79,000 tested, about 15% had one in any assay. Values without a mark were called inactive. The source made the active and inactive calls. Cut-off read from the data, not from the text of the source: active = growth inhibition above about 70%; inactive = the rest.

Tests used:
[1] = NCI Yeast Anticancer Drug Screen. Data for the rad50 strain (AID 155);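 note: 0% = growth of vehicle-only cultures of the same strain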; conditions: S. cerevisiae rad50 strain growth inhibition; at 50.0 µM; hits give high values
Method in brief: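 Inhibition values express reduced yeast growth in compound-treated cultures relative to vehicle-treated controls.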

[2] = NCI Yeast Anticancer Drug Screen. Data for the mec2-1 strain (AID 157); conditions: S. cerevisiae mec2-1 strain, at 50.0 µM, hits give high values
Method in brief: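 Each compound was tested on mec2-1 yeast, a strain altered in DNA damage repair or cell cycle control. Growth inhibition is reported relative to vehicle.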

[3] = NCI Yeast Anticancer Drug Screen. Data for the sgs1 mgt1 strain (AID 161);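 note: 0% = growth of cultures given vehicle only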; conditions: S. cerevisiae sgs1 mgt1 strain, at 50.0 µM, hits give high values
Method in brief: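 Genetically altered yeast, compound exposure, growth inhibition relative to vehicle.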

[4] = NCI Yeast Anticancer Drug Screen. Data for the cln2 rad14 strain (AID 165);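 note: 0% = growth equal to vehicle treated cultures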; conditions: S. cerevisiae cln2 rad14 strain, at 50.0 µM, hits give high values
Method in brief: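 Test compounds were added to cln2 rad14 yeast cultures; inhibition of growth was then determined by comparison with vehicle treatment.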

[5] = NCI Yeast Anticancer Drug Screen. Data for the bub3 strain (AID 167); conditions: S. cerevisiae bub3 mutant strain, at 50.0 µM, hits give high values
Method in brief: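 Steps: expose the mutant yeast strain to compound; grow alongside vehicle-treated cultures; measure growth; express inhibition against the vehicle cultures.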

[6] = NCI Yeast Anticancer Drug Screen. Data for the mlh1 rad18 strain (AID 175); conditions: S. cerevisiae mlh1 rad18 strain growth inhibition; at 50.0 µM; hits give high values
Method in brief: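 Inhibition values reflect reduced growth of mutant yeast versus vehicle-treated controls following compound exposure; the mutations affect DNA damage repair.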

Row | Structure (SMILES) | growth inhibition [1] | growth inhibition [2] | growth inhibition [3] | growth inhibition [4] | growth inhibition [5] | growth inhibition [6]
1 | O=C(O)CO | -7.7% | 3.05% | -6.25% | -1.25% | -9.15% | -29.1%
2 | O=C(/C=C/c1ccco1)c1ccc(NCc2nc3ccccc3[nH]2)cc1 | 40.2% | -7% | 41.5% | 33.9% | 13.8% | 25.8%
3 | c1ccc(-c2csc(-c3nc(-c4ccccc4)cs3)n2)cc1 | -0.55% | 50% | 30.6% | -6.85% | 33% | 60.6%
4 | NC(=S)NNCC(=O)CC(O)(C(F)(F)F)C(F)(F)Cl (stereo not drawn) | -21.2% | -6.95% | -21.6% | -21.9% | 21.4% | -0.65%
5 | COc1cc2c3cc1Oc1c(O)c(OC)cc4c1C(Cc1ccc(O)c(c1)Oc1ccc(cc1)CC3N(C)CC2)N(C)CC4 (stereo not drawn) | -22.1% | -47.2% | -33.6% | -5.4% | -24.5% | -13%
6 | c1ccc(C(Sc2ncnc3nc[nH]c23)c2ccccc2)cc1 | 15% | 13.2% | -3.85% | -22.5% | 18.1% | 0.1%
7 | CC1(C)CC[C@]2(C(=O)O)[C@H](O)C[C@]3(C)C(=CC[C@@H]4[C@@]5(C)CC[C@H](OC6OC(C(=O)O)C(O)C(O)C6O)C(C)(C)[C@@H]5CC[C@]43C)[C@@H]2C1 (stereo partly drawn) | 93.8% (active) | 95% (active) | 94.3% (active) | 92.7% (active) | 93.9% (active) | 93.7% (active)
8 | CC(=O)c1c(C)nc(SSc2nc(C)c(C(C)=O)c(-c3ccc(Cl)cc3)c2C#N)c(C#N)c1-c1ccc(Cl)cc1 | -30.8% | -7.8% | -15.9% | 6.35% | -26.2% | -2.2%
9 | CC(C)(O)C1CCC/C1=N/NC(N)=O (stereo not drawn) | -7.5% | 5% | 5.2% | 3.55% | -10.3% | -11.3%
10 | CCOCCOC(=O)C1CCCC1=O (stereo not drawn) | -5.25% | -11.3% | -34.9% | -10.1% | -11.2% | -8.45%
11 | NC(=O)SCCC(N)C(=O)O (stereo not drawn) | 8.4% | 27.5% | 3% | 12.7% | 17.9% | -4.9%
12 | O=C(OCCc1ccccc1)C(O)c1ccccc1 (stereo not drawn) | 11.3% | -6.05% | 3% | 10.7% | 6.6% | -1.3%
13 | Nc1ccccc1N1C(=O)C(Cl)=C(Cl)C1=O | 39.5% | 5.4% | 21.5% | 14.2% | 3% | 44%
14 | O=C(Nc1cc(C(F)(F)F)ccc1Cl)c1ccc(Cl)cc1Cl | 8.2% | 11.2% | 1.7% | -0.75% | 9.9% | 13.7%
15 | O=C(CCC(=O)OCC1CCCO1)OCC1CCCO1 (stereo not drawn) | 1.15% | 2.45% | 4.7% | 4.9% | 5.75% | -2.8%
16 | CCCCCCCCC(=O)N1SC(NC(=O)OC)=Nc2ccccc21 | 98.2% (active) | 98.2% (active) | 98% (active) | 90.2% (active) | 97% (active) | 98.1% (active)
17 | Cc1cc2c(=O)c(C(=O)O)c[nH]c2cc1-n1cccc1 | 41.8% | 23.6% | 45% | 15.7% | 36.3% | 33.2%
18 | Fc1ccc(Cl)c(-c2nc3ccccc3[nH]2)c1 | 14.2% | 15.4% | 2.85% | 2.35% | -1.5% | 47.3%
19 | CCc1nc(N)nc(N)c1-c1ccc2nn(-c3ccccc3)[n+]([O-])c2c1 | 4.25% | 10.8% | 20% | 14.8% | 14% | 4.85%

Row | Structure (SMILES) | growth inhibition [1] | growth inhibition [2] | growth inhibition [3] | growth inhibition [4] | growth inhibition [5] | growth inhibition [6]
20 | C1CN(SSN2CCSCC2)CCS1 | -2.1% | -18.5% | 6.5% | -100% | 7.15% | -14.5%
21 | CCc1ccccc1NC(=O)C1=C(C)NC(C)=C(C(=O)Nc2ccccc2CC)C1c1cccc([N+](=O)[O-])c1 | -0.95% | 52% | 24.2% | 17.9% | 36.5% | 20.5%
22 | O=C(Nc1ccc2ccccc2c1)C(F)(F)F | -14.7% | -1% | -4.25% | -9.8% | 5.4% | -8.95%
23 | O=C(O)CC(O)c1ccccc1 (stereo not drawn) | 30.8% | 13.6% | 16.6% | 17.1% | -0.95% | 18.6%
24 | COC(=O)c1c(OC)cc2cc3c(c(O)c2c1C)C(=O)C1(O)C(=O)C=C(OC)C(OC(=O)CC(C)N)=C1C3=O (stereo not drawn) | 26.1% | 1.05% | 24.2% | 25.9% | 22.9% | 33%
25 | CC(=O)OC1C=C(C=O)C(O)(C=O)C2(C)CCCC(C)(C)C12 (stereo not drawn) | -20.2% | -29.5% | -18.6% | 7.95% | 8.65% | -17.6%
26 | O=C(Nc1ccc(Cl)cc1)NS(=O)(=O)c1coc2cc(F)ccc2c1=O | 7% | -11.2% | -23.6% | 31.6% | 16.4% | 11.4%
27 | Nc1nc(N)nc(-c2ccccc2N)n1 | 2.2% | -7.5% | -14.2% | -45% | -22.8% | 5.6%
28 | O=C(c1ccccc1C(=O)N1CCCO1)N1CCCO1 | -0.45% | -8.3% | 6.9% | -15.8% | 6.15% | 16.9%
29 | COn1nnc2c([N+](=O)[O-])cccc21 | 18.8% | -6% | -3.15% | -22.9% | -16.4% | 5%
30 | Clc1ccc(N2C(c3ccccc3)=N[C@@H](N3CCOCC3)[C@@H]2N2CCOCC2)cc1 | -13.2% | -15.9% | -9.95% | -30.9% | -1.5% | -4.7%
31 | C/C(=N/N=C(N)N)c1cnn(C(=N)N)c1C | 15.3% | 13.3% | 18.2% | 19.4% | 20.9% | 28.4%
32 | CC(=NCCN=C(C)c1ccccc1O)c1ccccc1O.[Cu] | -17.9% | -8.05% | 2.25% | -23.6% | -6.15% | -8.55%
33 | CC(C)(C)OC(=O)c1c2ccccc2cc2ccccc12 | 21.9% | 12.4% | 14% | 14.2% | 12.1% | 10.3%
34 | CC(Nc1ccc(Br)cc1[N+](=O)[O-])C(=O)O (stereo not drawn) | 22.1% | 11.6% | 58.2% | 19.1% | 30.8% | 6.95%
35 | O=C(Oc1ccccc1)C(Cc1ccccc1)NC(=O)C(F)(F)F (stereo not drawn) | 4.6% | 7.7% | -4.8% | 1.5% | 5.85% | -37.4%
36 | c1ccc(-c2c(-c3ccc4c(c3)CCCC4)c(-c3ccccc3)c3c(c2-c2ccccc2)-c2cccc4cccc-3c24)cc1 | -4.15% | 2.8% | -2.45% | 13.3% | -2.9% | 2.75%
37 | COC(=O)C1=C(O)C(C(=O)OC)[C@@]2(O)[C@@H](C(=O)OC)CC[C@@H]1[C@@H]2C(=O)OC (stereo partly drawn) | -1.45% | -9.1% | -13.8% | 3% | -3.5% | 8.95%
38 | C=CCOC(=O)CCC(CCC(=O)OCC=C)C(C)=O | -25.4% | -19.4% | 0.55% | -9.6% | 4.1% | -11.5%
